Assay outcomes from PubChem BioAssay.
Tau FP inhib = tau fibrillization inhibition (FP); P10636; K18 P301L tau heparin fibrillization, Alexa594 FP, 6 h; Potency, µM (highest dose often 57.7 µM), for the others: top-dose activity, negative = inhibition, most hits filed as inhibitors; actives 0.39% (n = 280,000); further: potency means the concentration at half of the fitted maximal effect; nearly all actives have a fitted effect of over 55% in size
Target sequence (P10636 561-689 P618L limits assumed): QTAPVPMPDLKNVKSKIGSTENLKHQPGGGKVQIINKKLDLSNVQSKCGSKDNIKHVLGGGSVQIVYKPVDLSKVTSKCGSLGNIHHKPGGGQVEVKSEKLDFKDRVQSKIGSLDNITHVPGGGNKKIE
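Steps: dispense K18 P301L tau (15 uM plus 0.24 uM Alexa 594 tracer, final) in pH 7 sodium acetate; add compound; add heparin (20 uM final); incubate 6 hr, 37 C; add ThT (30 uM final); after 1 hr ambient, read FP.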
NPSR antagonist = blocks cAMP signaling of the human neuropeptide S receptor; CHO-NPSR cells, cAMP TR-FRET, antagonist mode; Potency, µM (titrated, usually from 38.3 µM), without a hit: at the highest dose activity change, negative = inhibition, most hits filed as inhibitors; actives 1% (n = 220,000); AID 1461; further: potency means the concentration at half of the fitted maximal effect; nearly all actives have a fitted effect of over 50% in size
PNC assembly inh = inhibitors of perinucleolar compartment assembly; PC3M PTB-GFP, PNC prevalence imaging, 16 h; hits give low values; activity change (PNC), negative = inhibition, % at 10 µM; actives 3.1% (n = 140,000); AID 2417;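 active means readout at or below -70, meaning at least 70% loss of cells showing the perinucleolar compartment, a nuclear body marking cancer cells; inconclusive means readout between -30 and a set limit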;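 further: plate controls were DMSO wells for no effect and camptothecin positive control wells for full effect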
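PC3M cells stably expressing PTB-GFP, 750–1000 cells/well, treated 16 h at 37 °C with compound (23 nl of library stock), in duplicate. After paraformaldehyde fixation and Hoechst stain, imaged at 20x; PNC prevalence scored by image analysis.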
Tau fluor cs = counter-screen for tau fibril formation inhibitors; actives 0.93% (n = 280,000); Potency, µM (series often up to 57.7 µM), for inactives: top-dose activity change, negative = decrease; AID 1463; tau K18 P301L Alexa594 fluorescence, heparin fibrillization; further: potency means the concentration at half of the fitted maximal effect; nearly all actives have a fitted effect of over 55% in size
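Human K18 P301L tau (15 uM unlabeled plus 0.24 uM Alexa 594-labeled, final) in 100 mM sodium acetate pH 7 was mixed with compound and 20 uM heparin and incubated 6 hr at 37 C.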
Tau fibril ThT = tau fibrillization inhibition (ThT binding); recombinant tau K18 P301L (four-repeat tau fragment), heparin-induced fibrillization, ThT fluorescence; Potency, µM (highest dose often 57.4 µM), for inactives: at the top dose activity, negative = inhibition, hits mostly inhibitors; actives 2.1% (n = 270,000); further: potency means the concentration at half of the fitted maximal effect; nearly all actives have a fitted effect of over 55% in size
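Recombinant human tau K18 fragment […] carrying P301L, 15 uM unlabeled plus 0.24 uM Alexa 594-labeled, was fibrillized with 20 uM heparin in 100 mM sodium acetate pH 7 for 6 hr at 37 C; 30 uM ThT fluorescence read after 1 hr.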
KDM4E inh = JMJD2E (human) inhibition; B2RXH2; JMJD2E catalytic domain, FDH-coupled NADH fluorescence (FDH is formaldehyde dehydrogenase); Potency, µM (top dose mostly 57.1 µM), for the others: at the highest dose activity change, negative = inhibition, usual class: inhibitors; actives 1.6% (n = 230,000); AID 2147; active means well fitted inhibition curve with a large enough effect, not every such curve was filed as active; inconclusive means small, poorly fitted or top-dose-only effect, or another doubt; inactive means no such curve, though single readings can be large or run the other way;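 further: potency means the concentration at half of the fitted maximal effect; 0% = wells with enzyme and -100% = buffer wells without enzyme; nearly all actives have a fitted effect of over 50% in size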
Target sequence (B2RXH2 1-337 limits assumed): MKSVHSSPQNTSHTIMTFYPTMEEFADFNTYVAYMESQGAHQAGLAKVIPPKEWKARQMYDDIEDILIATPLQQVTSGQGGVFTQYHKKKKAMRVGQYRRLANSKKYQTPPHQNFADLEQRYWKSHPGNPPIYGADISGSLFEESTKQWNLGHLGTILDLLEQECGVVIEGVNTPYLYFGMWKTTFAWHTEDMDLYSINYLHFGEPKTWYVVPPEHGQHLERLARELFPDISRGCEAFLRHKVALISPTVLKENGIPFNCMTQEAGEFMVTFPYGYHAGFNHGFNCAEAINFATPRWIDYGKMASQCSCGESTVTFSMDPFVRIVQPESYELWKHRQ
An asterisk follows results filed as active; ? = inconclusive; / = not tested or not shown; [ ] = dose if it differs, or a comment. The list is not random: actives were taken first. Their share in the collection is about 5.1%. Unless noted, the call rests on the fitted dose curve; in most records, active means well fitted curve in the direction sought with a large enough effect; inconclusive means small, poorly fitted or top-dose-only effect, or another doubt; inactive means no such curve, though single readings can be large; an effect the other way counts as inactive or inconclusive. Unless noted, on the % scale 0 is the no-effect control and ±100 the full control effect.

SMILES	Tau FP inhib	NPSR antagonist	PNC assembly inh	Tau fluor cs	Tau fibril ThT	KDM4E inh
O=C(N/N=C/c1ccncc1)c1cccc(S(=O)(=O)Nc2ccc(Cl)cc2)c1	-19%	7%	/	-5%	3%	3.5µM*
O=C(C[n+]1cccc(CO)c1)Nc1nc2ccccc2s1	8%	-1%	/	-2%	-9%	10µM*
CCc1cccc2c(-c3ccccc3)nc(SCC(=O)Nc3ccccc3OC)nc12	?	/	/	-9%	-12%	/
COc1cccc(O)c1O	25µM*	/	/	11µM*[quencher]	14µM*	7.9µM*
CCOc1ccc(CNC(=S)N/N=C/c2cccnc2)cc1	-9%	29%	?	-20%	-12%	-9%
Cc1ccc2scc(N3CCN(c4ccc(F)cc4)CC3)c(=O)c2c1	-6%	/	/	-22%	8.9µM*	/
COc1ccc2c(CNCc3ccco3)c(C(=O)O)n(Cc3ccc(F)cc3Cl)c2c1	-6%	/	/	-11%	-9%	/
Clc1ccc(NNc2ccnc3cc(Cl)ccc23)cc1	-9%	-11%[46.1 µM]	-14	?	3.2µM*	-4%
COC(=O)NC1(C(F)(F)F)C(=O)NC(C)=C1C(=O)OC (centres undefined)	3%	-9%[46.1 µM]	-107*	6%	0%	-3%
COc1ccc(N(C(=O)c2cccc([N+](=O)[O-])c2)S(=O)(=O)c2cccs2)cc1	0%	-20%	/	?	?	6%
O=[N+]([O-])c1cc(-c2ccc(/C=N/c3nc4ccccn4c3-c3ccco3)o2)ccc1Cl	?	?	61	25µM*[quencher]	11µM*	?
COc1cc(/C=C2\SC(=O)N(Cc3ccc(F)cc3)C2=O)cc([N+](=O)[O-])c1O	16%	-35%	/	-18%	14µM*	-12%
Cc1nnsc1C(=O)Oc1ccc(Cl)cc1	0%	/	/	-19%	?	/
CCN1/C(=C/c2ccc3ccccc3[n+]2CC)C=Cc2ccccc21	-14%	7.9µM*	-21	12%	3.2µM*	3%
COc1ccc(CCNc2ccncn2)cc1OC	3%	10%[46.1 µM]	?	-12%	-17%	-2%
Nc1n[nH]c(=S)n1/N=C1/C(=O)Nc2ccccc21	?	-13%	/	-25%	18µM*	7.1µM*
CC1=C(C(=O)OC2CCCCCC2)C(c2cccc(Cl)c2)CC(=O)N1 (centres undefined)	0%	/	/	-4%	-9%	/
CNC(=O)NC(=O)COC(=O)c1ccc(-n2c(C)ccc2C)cc1	-14%	-10%[46.1 µM]	-115*	-11%	-13%	13µM*
Cc1cc(C(=O)Nc2nnc(-c3ccccc3)s2)no1	2%	-27%[46.1 µM]	-98*	-3%	0%	?
O=C(N=Nc1c(O)n(Cc2ccccc2)c2ccccc12)c1ccncc1	1%	60%	/	-11%	16µM*	3%
CCCCC(CC)C(=O)Nc1ccc(Nc2ccccc2)cc1 (centres undefined)	0%	-52%	20	10µM*[quencher]	?	-5%
CCOC(=O)/C(=C\c1cccc(O)c1)c1nc2sc(C)c(C)c2c(=O)[nH]1	?	10µM*	?	-16%	20µM*	-4%
Cn1c(N)c(C(=O)COC(=O)c2cc(-c3ccccc3)nc3ccccc23)c(=O)n(C)c1=O	?	/	/	?	-12%	-2%
Cc1[nH]c2ccccc2c1/C=N/NC(=O)c1cccs1	10%	-13%	/	18µM*[quencher]	11µM*	-20%
Cc1cccc2sc(NC(=O)C3CCCO3)nc12 (centres undefined)	3%	1%[46.1 µM]	-100*	-9%	-5%	3%
SMILES	Tau FP inhib	NPSR antagonist	PNC assembly inh	Tau fluor cs	Tau fibril ThT	KDM4E inh
CSC1=NSC2=NC(=O)/C(=C/c3coc4ccc(O)cc4c3=O)C(=N)N12	-5%	-20%	?	?	22µM*	?
CC(Cc1ccc(O)c(O)c1)(NN)C(=O)O (centres undefined)	?	/	/	-24%	14µM*	2.2µM*
CN1C(=O)CC(C(=O)O)SC1=Nc1cc(Cl)cc(Cl)c1 (centres undefined)	7%	6%	-87*	11%	10%	-5%
O=C(Nc1ccc2[nH]c(=S)sc2c1)Nc1ccccc1F	-6%	23%	/	11µM*[quencher]	11µM*	-6%
Cc1ccccc1-c1nc(NCc2cccnc2)c2ccccc2n1	?	/	/	-22%	-10%	?
COCCNC(=O)CSc1nc(-c2cc(OC)c(OC)c(OC)c2)[nH]c1-c1ccc(Cl)cc1	?	/	/	16µM*[quencher]	?	/
CCOC(=O)c1noc2ncn(CC(=O)Nc3ccc(OC)c(Cl)c3)c(=O)c12	0%	/	/	-6%	-3%	/
CCNc1nc(OC)nc(Oc2ccc(=O)n(-c3ccccc3)n2)n1	6%	9%[46.1 µM]	-94*	16%	7%	8%
Cc1cc(C(=O)COC(=O)c2ccc(O)cc2)c(C)n1CC1COc2ccccc2O1 (centres undefined)	?	-35%	-81*	?	-7%	2%
Cc1ccc(-n2ncc(C(=O)NCCCN3CCc4ccccc4C3)c2C2CCN(C(=O)OC(C)(C)C)CC2)c(C)c1	?	/	/	-9%	-14%	/
O=C(CCCCCNC(=O)c1ccccc1)N/N=C/c1ccccc1O	0%	-12%	35	-17%	-16%	25µM*
Cc1cccc(N2CCN(S(=O)(=O)c3ccc4oc(=O)c5ncn(C)c5c4c3)CC2)c1C	-4%	/	/	0%	0%	/
Cc1c(NC(=O)/C(C#N)=C/c2ccc(-c3cc(Cl)ccc3Cl)o2)c(=O)n(-c2ccccc2)n1C	?	-20%	33	-10%	?	13%
Cc1ccc(C(=O)Nc2ccccc2)cc1S(=O)(=O)Nc1ccc(Br)cc1	16µM*	/	/	?	4%	/
C/C=C/Cn1c(SCCCc2ccccc2)nc2c1c(=O)[nH]c(=O)n2C	4%	-25%	-119*	-9%	?	2%
Cc1ccccc1-c1noc(-c2ccc(N3CCCC3)c([N+](=O)[O-])c2)n1	-1%	/	/	-14%	1%	/
Cc1ccc(CC(=O)NCc2nc(-c3cccc(C)c3)no2)cc1	2%	/	/	-27%	-9%	/
CC(=O)c1cccc(Nc2ccc3cc(S(=O)(=O)N4CCCC4)ccc3n2)c1	?	/	/	?	6%	/
Cc1sc(-c2ccncc2)nc1OC(=O)c1cc(Cl)cc(Cl)c1	-12%	-23%[46.1 µM]	26	-15%	28µM*	-2%
CC(C)Cn1cc(C(=O)NCc2cccs2)c2c3ccccc3n(C)c2c1=O	-5%	-12%[46.1 µM]	-6	-27%	10µM*	-5%
